SNCA expr inh = SNCA gene expression inhibition | HEK-293 SNCA-luciferase knock-in, luminescence, 24 h | Potency, µM (top dose mostly 57.2 µM), without a hit: top-dose activity change, negative = inhibition, hits mostly inhibitors | hit rate 0.17% among 140,000 | AID 1671194;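 further: plate controls were DMSO cells for no effect and cell-free wells for full effect; nearly all actives have a fitted effect of over 45% in size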
HEK cytotox = kills HEK 293 cells; hit rate 6.6% among 94,000; Potency, µM (top dose mostly 115 µM), for inactives: at the top dose activity change, negative = cytotoxicity, usual class: inhibitors; HEK 293 viability, ATP luminescence (CellTiter-Glo), 48-72 h; AID 1345083; further: nearly all actives have a fitted effect of over 60% in size
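Luminescence from cellular ATP, measured with CellTiter-Glo, indicates HEK 293 viability. Cells plated at 250 cells/well are treated with compound for 48 or 72 hr at 37 degree Celsius before reagent addition.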
NIH3T3 tox = cytotoxic compounds in NIH 3T3 cells. hit rate 4.3% among 94,000. Potency, µM (titrated, usually from 96.7 µM), without a hit: at the highest dose activity change, negative = cytotoxicity, hits mostly inhibitors. NIH 3T3 viability, CellTiter-Glo ATP luminescence, 48-72 h. AID 1345082; further: nearly all actives have a fitted effect of over 55% in size
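NIH 3T3 cells at 400 cells/well received 23 nL of compound by pintool and were incubated 48 or 72 h at 37 °C. Viability was read as ATP-coupled CellTiter-Glo luminescence.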
SNCA viab count = reduces viability of HEK-293 SNCA reporter cells; hit rate 0.12% among 150,000; HEK-293-SNCA-luc viability, GF-AFC fluorescence, 24 h; Potency, µM (highest dose often 57.1 µM), inactives show top-dose activity change, negative = cytotoxicity, most hits filed as cytotoxic;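 further: 0% = DMSO-treated cells and -100% = medium-only wells without cells; nearly all actives have a fitted effect of over 30% in size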
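HEK-293-SNCA-luc cells (1500/well) plated 24 h, then exposed 24 h to a dilution series; GF-AFC added 30 min at 37C, fluorescence 405/540 nm; normalised to medium-only and DMSO wells, Hill fit.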
FLuc inh = blocks purified firefly luciferase enzyme activity | P08659 | purified P. pyralis luciferase, luminescence, biochemical | Potency, µM (series often up to 115 µM), most hits filed as inhibitors | hit rate 2.5% among 76,000; further: nearly all actives have a fitted effect of over 65% in size
Target sequence (P08659 whole entry, looked up): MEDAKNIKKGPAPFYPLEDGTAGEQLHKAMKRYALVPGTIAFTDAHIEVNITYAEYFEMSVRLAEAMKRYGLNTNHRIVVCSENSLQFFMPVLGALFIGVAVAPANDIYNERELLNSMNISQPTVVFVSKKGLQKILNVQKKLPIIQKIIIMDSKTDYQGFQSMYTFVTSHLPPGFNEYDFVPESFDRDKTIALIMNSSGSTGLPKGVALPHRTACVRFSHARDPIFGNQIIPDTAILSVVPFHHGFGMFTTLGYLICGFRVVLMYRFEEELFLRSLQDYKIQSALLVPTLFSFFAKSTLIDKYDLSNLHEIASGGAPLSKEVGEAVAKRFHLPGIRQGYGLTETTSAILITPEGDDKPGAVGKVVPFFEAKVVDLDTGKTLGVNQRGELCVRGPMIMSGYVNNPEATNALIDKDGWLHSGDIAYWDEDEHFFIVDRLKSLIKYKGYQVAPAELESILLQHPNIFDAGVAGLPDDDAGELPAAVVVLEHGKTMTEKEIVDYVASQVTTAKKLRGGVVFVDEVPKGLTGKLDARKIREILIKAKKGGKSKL
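Luminescence read by CCD imaging after purified firefly luciferase (10nM final) was added to substrate buffer holding 10uM D-luciferin and 10uM ATP, pH 7.5, pre-dosed with compound.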
hNpr1 antagonist = blocks ANP-stimulated signaling of human Npr1 receptor | AID 1347048 | Potency, µM (series often up to 46.3 µM), inactives show at the highest dose activity change, negative = inhibition, actives largely listed as inhibitors | P16066 | hit rate 1.6% among 76,000 | HEK293 hNpr1 GloSensor cGMP, ANP-stimulated luminescence; calls by dose curve; further: nearly all actives have a fitted effect of over 60% in size
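Compound pre-incubated 30 min at room temperature on GloSensor-loaded HEK293 cells stably carrying hNpr1 and the pGS-40F cGMP biosensor. Stimulation uses hNppA at 0.1 nM final; luminescence is taken at baseline and 20 min post-agonist.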
The depositor's hits bear a star; i = inactive; ? = inconclusive; · = not tested or not shown; [ ] = another dose, or the depositor's remark. Only some compounds are listed: those with a hit (about 7.2% of all), similar ones and a draw of the others. Unless noted, the call rests on the fitted dose curve; in most records, active means well fitted curve in the direction sought with a large enough effect; inconclusive means small, poorly fitted or top-dose-only effect, or another doubt; inactive means no such curve, though single readings can be large; an effect the other way counts as inactive or inconclusive. Unless noted, on the % scale 0 is the no-effect control and ±100 the full control effect; potency means the concentration at half of the fitted maximal effect.

SMILES	SNCA expr inh	HEK cytotox	NIH3T3 tox	SNCA viab count	FLuc inh	hNpr1 antagonist
O=C(NC1CCCN(c2ccnc3ccnn23)C1)c1ccc(C(F)(F)F)cc1 (configuration not stated)	-17.1%	28.2µM*	?	-17.1%	·	·
O=C1Nc2ccc(-c3ccccc3)cc2C(=O)N2CCN(C(=O)c3ccccc3)C[C@H]12	-21.9%[87.6 µM]	89.1µM*	?	3.3%[87.6 µM]	i	-12.6%[70.6 µM]
COc1ccc(-c2noc([C@@H]3C[C@@H](O)CN3Cc3ccccn3)n2)cc1	121.5%[87.6 µM]	?	35.5µM*	-7.1%[87.6 µM]	?	?
C#CCN(C)C(=O)[C@@H](C)C1CC[C@@]2(C)Cc3sc(NCCCC)nc3[C@@H](C)[C@@H]2[C@H]1O (some centres not stated)	32.8%[87.6 µM]	?	?	-4.5%[87.6 µM]	17.8µM*	-20.1%[70.6 µM]
CC(C)CNC(=O)N1CCC(c2noc(C3CC3)n2)C1 (configuration not stated)	-5.3%	-2.7%	4.9%	-4.4%	i	-0.3%
O=C(c1ccco1)N1CCC(N2C(=O)[C@H]3CN(Cc4ccccc4)C[C@H]3C2=O)CC1	8.6%	-27.1%	-23.6%	16.4%	·	·
COc1cccc(-c2ccc(CN3CCCC3C(=O)NCc3ccccc3F)cc2)c1 (configuration not stated)	-1.8%	?	?	-16.3%	·	·
Cc1nn(-c2ccccc2[N+](=O)[O-])c(C)c1[C@@H]1C=C[C@@H](NC(=O)Nc2cccc(C#N)c2)C1	?	39.8µM*	?	?	?	?
CCN1c2cc(C(=O)Nc3cccc(C(C)C)c3)ccc2C(=O)N2CCCCCC21 (configuration not stated)	?	28.2µM*	31.6µM*	-0.2%[12.5 µM]	i	-6.4%
O=C(O)CCCC(=O)N1CCc2cc(S(=O)(=O)NCc3ccccc3)ccc21	-10.8%	·	·	2.6%	·	·
O=C(NCCn1ccn2nc(-c3ccc(F)cc3)cc2c1=O)c1cccc2[nH]ccc12	-26.1%	i	i	-2.4%	i	-12.7%
COc1ccc(-c2cc(N3CCC(NC(=O)Cc4ccc(Cl)cc4)CC3)n[nH]2)cc1	1.8%	?	?	-13.6%	i	-25.1%
CSc1cccc(NC(=O)Cn2c(-c3ccc(F)cc3)nc(C)c(CCO)c2=O)c1	-1.1%	31.6µM*	?	-13.9%	i	-17.2%
O=C(CN1C(=O)NC2(CCS(=O)(=O)CC2)C1=O)Nc1ccc2c(c1)OCCO2	12.6%	1.3%	i	-4.9%	35.5µM*	-4.9%
COC(=O)[C@@H]1CCCN1c1ccc(-c2nc(-c3ccccc3F)no2)cn1	11.2µM*	39.8µM*	?	-11.9%	?	14.1µM*
O=C(Cc1ccc(OC(F)(F)F)cc1)Nc1cccn2nc(C3CC3)nc12	5.7%	?	?	-12.4%	i	-4.1%
CCCN(C)c1nccnc1OC1CCN(C(=O)CC(C)C)C1 (configuration not stated)	168.5%	?	-26.9%	3.9%	17.8µM*	-11.3%
CC(C)(C)C(=O)N1CCCN(Cc2ccc3c(c2)OCO3)c2ccccc21	-10.6%	?	?	-17.9%	i	-19.3%
Cc1nc(-c2ccc(Cl)cc2)n(Cc2ccc(F)cc2F)c(=O)c1CCO	9.0%	35.5µM*	?	4.5%	i	0.9%
O=C1CCN(CC(O)COCc2ccco2)c2ccccc2CCN1CC1CC1 (configuration not stated)	8.8%[25.6 µM]	-25.6%[57.5 µM]	?	3.2%[23.9 µM]	·	·
O=C(Nc1ccc2c(c1)OCCO2)c1nn(CC2CC2)c2c1CNCC2	9.3%	-5.6%	-28.1%	5.7%	·	·
COc1ccc(CN2Cc3[nH]cnc3C[C@H]2c2nc(-c3ccncc3)no2)cc1	10.5%[87.6 µM]	?	?	-7.8%[87.6 µM]	i	-26.4%[70.6 µM]
N#Cc1ccc(CN2CCCCCCNC(=O)[C@@H]3CCC[C@@H]32)cc1	16.7%	?	-25.6%	-21.1%	i	-12.3%
O=C(C[C@@H]1CCNC[C@@H]1Cc1cc(-c2ccc(F)cc2)on1)NCc1ccc(F)cc1	-24.9%[87.6 µM]	79.4µM*	39.8µM*	-1.6%[87.6 µM]	i	-4.2%[70.6 µM]
COc1ccc(Nc2cc(-c3cccs3)nc3c(C)noc23)cc1OC	62.6%[87.6 µM]	63.1µM*	44.7µM*	-14.5%[87.6 µM]	i	-20.6%[70.6 µM]
SMILES	SNCA expr inh	HEK cytotox	NIH3T3 tox	SNCA viab count	FLuc inh	hNpr1 antagonist
CC1(C(=O)NC2COC2)CN(Cc2ccccc2)Cc2ccc(Nc3ccccc3)nc21 (configuration not stated)	-19.9%[87.6 µM]	89.1µM*	39.8µM*	-13.5%[87.6 µM]	i	-1.8%[70.6 µM]
Cn1cncc1C(N)(c1ccc(Cl)cc1)c1ccc2c(c1)c(-c1cccc(Cl)c1)cc(=O)n2C (configuration not stated)	·	·	·	9.47µM*	·	·
COc1ccc(-c2noc([C@@H]3C[C@@H](O)CN3C3CCN(C)CC3)n2)cc1	128.4%[87.6 µM]	-23.3%[172 µM]	-10.1%[174 µM]	-9.5%[87.6 µM]	70.8µM*	7.1%[70.6 µM]
COc1ccc(CN[C@@H]2C=C[C@@H](c3c(C)nn(-c4ccc(OC)cc4)c3C)C2)cc1	40.5%[87.6 µM]	50.1µM*	31.6µM*	-24.1%[87.6 µM]	?	-29.6%[70.6 µM]
CCOc1cc(C(=O)NC2CCN(c3cc(-c4ccc(F)cc4)[nH]n3)CC2)cc(OCC)c1OCC	-11.9%	?	?	5.0%	i	0.7%
CC(=O)N[C@@H]1C=C[C@@H](c2c(C)nn(-c3ccc(C)c(Cl)c3)c2C)C1	-33.2%[87.6 µM]	?	79.4µM*	-3.1%[87.6 µM]	?	?
CC(C)NC(=O)c1cc(-c2ccc(F)cc2)nc2c1cnn2C	·	79.4µM*	?	·	·	·
OCCC#Cc1ccc(CN2CCC(CO)(Cc3ccccc3Cl)CC2)cc1	11.6%	?	?	-4.8%	i	-4.9%
O=C(NCc1ccc(F)cc1)C1CCCN(Cc2cccc(-c3cccs3)c2)C1 (configuration not stated)	-23.2%	39.8µM*	?	-9.4%	·	·
Cc1cnc(C2CCC2)n1CC1CCN(C(=O)C2(c3ccccc3)CC2)CC1	-0.8%	-19.4%	-12.1%	2.8%	i	4.1%
